In PubChem BioAssay (NCI) one finds growth data, which are given here for nine compounds.

The structures appear in SMILES notation. Compounds without any hit were thinned out: in the full panel of roughly 83,000, 20% have a hit.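 Cell lines were cultured in 96-well plates, exposed to a single compound concentration, and assessed for percent growth 48 hours later.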 A number with no mark means an inactive call. Active and inactive are the calls of the source. The calls were made as follows: active = growth percent below 10; inactive = the rest.

Assay in all cases: NCI-60 one-dose screen, 48 h (100 = growth as untreated, 0 = no growth, -100 = all killed)
One assay has as its system DU-145 prostate. As to conditions: 10 µM unless noted.
The subject of a further assay is K-562 leukemia. As to conditions: 10 µM unless noted.
Another assay relates to MALME-3M melanoma. As to conditions: 10 µM unless noted.
Another assay has as its system MDA-MB-231 breast. As to conditions: 10 µM unless noted.
A further assay relates to RXF 393 renal. As to conditions: 10 µM unless noted.
The test system of a further assay is SF-268 CNS. As to conditions: 10 µM unless noted.
For a further assay, the system named is SF-295 CNS. As to conditions: 10 µM unless noted.
A further assay relates to SF-539 CNS. As to conditions: 10 µM unless noted.
The subject of the next assay is UACC-257 melanoma. As to conditions: 10 µM unless noted.
The next assay concerns M14 melanoma. As to conditions: 10 µM unless noted.
The next assay concerns HCT-15 colon. As to conditions: 10 µM unless noted.
The subject of the next assay is HT29 colon. As to conditions: 10 µM unless noted.
The next assay concerns SNB-19 CNS. As to conditions: 10 µM unless noted.
The subject of another assay is U251 CNS. As to conditions: 10 µM unless noted.
A further assay concerns PC-3 prostate. As to conditions: 10 µM unless noted.
The next assay has as its system SK-MEL-5 melanoma. As to conditions: 10 µM unless noted.
The next assay relates to UACC-62 melanoma. As to conditions: 10 µM unless noted.
A further assay relates to LOX IMVI melanoma. As to conditions: 10 µM.
The test system of another assay is SK-MEL-28 melanoma. As to conditions: 10 µM unless noted.
Another assay concerns SNB-75 CNS. As to conditions: 10 µM unless noted.

`CCCOS(=O)(=O)c1ccccc1`: the growth was 118% with DU-145 prostate; 128% in the assay on K-562 leukemia; 111% in the assay with MALME-3M melanoma; 107% with MDA-MB-231 breast; 112% in the assay on RXF 393 renal; 106% with SF-268 CNS. The growth in the assay on SF-295 CNS is 113%; in the assay on SF-539 CNS it was 102%; with UACC-257 melanoma it was 111%; with M14 melanoma it was 115%; with HCT-15 colon, 102%; with HT29 colon it was 110%. In addition, the growth with SNB-19 CNS is 103%; with U251 CNS, 106%; in the assay on PC-3 prostate it was 92.1%; in the assay on SK-MEL-5 melanoma, 112%; with UACC-62 melanoma it was 102%; in the assay with LOX IMVI melanoma, 103%. Besides, the growth in the assay on SK-MEL-28 melanoma was 122%.
Turning to `CCCCCCCCc1cc(Cl)c(O)c(Cl)c1`, the growth was 103% in the assay with DU-145 prostate; 104% in the assay on K-562 leukemia; 100% with MALME-3M melanoma; 103% in the assay on MDA-MB-231 breast; 113% in the assay on RXF 393 renal; 98.5% with SF-268 CNS. Further, the growth in the assay on SF-295 CNS is 113%; in the assay on SF-539 CNS, 99.5%; in the assay with UACC-257 melanoma, 104%; in the assay with M14 melanoma it was 107%; in the assay with HCT-15 colon it was 115%; in the assay with SNB-75 CNS it was 98.4%. The growth with SNB-19 CNS is 93.2%; with U251 CNS it was 101%; in the assay on PC-3 prostate, 89.9%; in the assay with SK-MEL-5 melanoma it was 108%; in the assay on UACC-62 melanoma, 99.5%; in the assay on LOX IMVI melanoma, 95.6%.
Turning to `CCC(C)C(N)C(=O)NC(CC(N)=O)C(=O)NC(CC(C)C)C(=O)NC(CCCCN)C(=O)NC(C)C(=O)NC(CC(C)C)C(=O)NC(C)C(=O)NC(C)C(=O)NC(CC(C)C)C(=O)NC(C)C(=O)NC(CCCCN)C(=O)NC(CCCCN)C(=O)NC(C(=O)NC(CC(C)C)C(N)=O)C(C)CC` (stereo not given), the growth with DU-145 prostate was 57.9%; in the assay with K-562 leukemia it was 82.5%; in the assay with MALME-3M melanoma, 52.1%; with MDA-MB-231 breast it was 62.1%; in the assay with RXF 393 renal, 39.6%; in the assay on SF-268 CNS it was 66.8%. The growth with SF-295 CNS is 106%; in the assay with SF-539 CNS, 35.6%; in the assay with UACC-257 melanoma, 104%; with HCT-15 colon, 101%; with HT29 colon, 105%; in the assay with SNB-75 CNS it was 85.3%. In addition, the growth in the assay on SNB-19 CNS was 98.1%; in the assay on U251 CNS, 69.9%; in the assay on PC-3 prostate, 80.5%; in the assay on SK-MEL-5 melanoma it was 3.42% (active); in the assay with UACC-62 melanoma, 9.79% (active); with LOX IMVI melanoma, 101%.
As for `C(=N\Nc1ccc2ccccc2n1)/c1ccccn1`, the growth with DU-145 prostate was 22.7%; in the assay on K-562 leukemia, 15.4%; with MALME-3M melanoma, -23.6% (active); in the assay with MDA-MB-231 breast it was 30.5%; with RXF 393 renal, 16.7%; in the assay with SF-268 CNS, 16.7%. Besides, the growth in the assay with SF-295 CNS was 14.7%; in the assay on SF-539 CNS it was -14.2% (active); in the assay on UACC-257 melanoma, -3.38% (active); with M14 melanoma, -8.17% (active); with HCT-15 colon, 28.5%; in the assay on HT29 colon, 32.1%. Also, the growth is 21.3% in the assay on SNB-19 CNS; 45.1% with PC-3 prostate; -10.8% (active) in the assay with SK-MEL-5 melanoma; -14.4% (active) with UACC-62 melanoma; 15.1% in the assay on LOX IMVI melanoma; 32.9% in the assay with SK-MEL-28 melanoma.
Take `CCSc1nc2ccccc2o1`: the growth in the assay with DU-145 prostate was 111%; in the assay on K-562 leukemia, 100%; with MALME-3M melanoma, 118%; in the assay on MDA-MB-231 breast, 112%; in the assay on RXF 393 renal, 110%; in the assay with SF-268 CNS it was 96.1%. The growth in the assay with SF-295 CNS was 113%; with SF-539 CNS it was 96.3%; in the assay on UACC-257 melanoma, 106%; in the assay on M14 melanoma, 109%; in the assay on HCT-15 colon, 102%; in the assay with HT29 colon it was 113%. Besides, the growth is 88.2% with SNB-75 CNS; 99.9% with SNB-19 CNS; 92.3% in the assay on PC-3 prostate; 102% with UACC-62 melanoma; 103% with LOX IMVI melanoma; 113% in the assay with SK-MEL-28 melanoma.
On to `CCCN(CCC)C(=O)c1ccc(C)cc1`, for which the growth in the assay on DU-145 prostate was 109%; with K-562 leukemia it was 109%; in the assay with MALME-3M melanoma, 100%; in the assay with MDA-MB-231 breast it was 108%; with RXF 393 renal it was 113%; with SF-268 CNS, 100%. For the same compound, the growth with SF-295 CNS is 91.9%; in the assay on SF-539 CNS, 101%; in the assay with UACC-257 melanoma, 91.3%; in the assay with M14 melanoma it was 95.2%; in the assay with HCT-15 colon, 100%; with HT29 colon it was 96%. Also, the growth was 105% in the assay with SNB-75 CNS; 98.2% in the assay with SNB-19 CNS; 86.5% in the assay with PC-3 prostate; 92.2% with SK-MEL-5 melanoma; 97.2% in the assay on UACC-62 melanoma; 95.4% with LOX IMVI melanoma. In addition, in the assay on SK-MEL-28 melanoma, the growth was 105%.
Turning to `Cc1cc(C(=C2C=CC(=Nc3ccccc3)C=C2)c2ccc(Nc3ccccc3)cc2)ccc1N`, the growth is -97.2% (active) in the assay with DU-145 prostate; 14.1% with K-562 leukemia; -63.6% (active) with MALME-3M melanoma; -56% (active) in the assay on MDA-MB-231 breast; -93.7% (active) in the assay with RXF 393 renal; -68.7% (active) in the assay with SF-268 CNS. In addition, the growth is -71.9% (active) in the assay with SF-295 CNS; -60.8% (active) in the assay on SF-539 CNS; -91.6% (active) with UACC-257 melanoma; -31.7% (active) in the assay with HCT-15 colon; -75.4% (active) in the assay on HT29 colon; -74.6% (active) with SNB-75 CNS. The growth in the assay with SNB-19 CNS was -55.4% (active); in the assay on U251 CNS, -97.4% (active); in the assay with PC-3 prostate, -60.4% (active); in the assay on SK-MEL-5 melanoma, -95.9% (active); in the assay with UACC-62 melanoma, -65.6% (active); in the assay with LOX IMVI melanoma, -93.8% (active).
On to `Oc1ccc(Nc2ccc3ccccc3c2)cc1`, for which the growth with DU-145 prostate is 51.2%; with K-562 leukemia it was 26.5%; in the assay with MALME-3M melanoma, 92.9%; in the assay with MDA-MB-231 breast, 36%; in the assay with RXF 393 renal, 78.3%; with SF-268 CNS, 50.4%. Besides, the growth was 67.7% in the assay with SF-295 CNS; 36.6% with SF-539 CNS; 73.7% in the assay on UACC-257 melanoma; 53.3% in the assay on M14 melanoma; 54.7% in the assay on HCT-15 colon; 95.8% in the assay with HT29 colon. Further, the growth in the assay on SNB-75 CNS was 63.2%; in the assay with SNB-19 CNS it was 75.5%; in the assay with PC-3 prostate, 39.2%; with UACC-62 melanoma, 18%; in the assay with LOX IMVI melanoma, 40.9%; in the assay on SK-MEL-28 melanoma, 90.3%.
For the compound `O=C1c2ccccc2C(=O)c2c(O)c(Cl)cc(O)c21`, the growth was 69.7% in the assay on DU-145 prostate; 57% in the assay on K-562 leukemia; 71.5% with MALME-3M melanoma; 95.6% with MDA-MB-231 breast; 103% with RXF 393 renal; 94.4% in the assay with SF-268 CNS. Moreover, the growth is 113% in the assay on SF-295 CNS; 99.1% in the assay on SF-539 CNS; 58.4% with UACC-257 melanoma; 81.9% in the assay on HCT-15 colon; 39% with HT29 colon; 96% in the assay with SNB-75 CNS. Also, the growth with SNB-19 CNS is 93.1%; with U251 CNS, 38%; in the assay on PC-3 prostate, 77%; in the assay on SK-MEL-5 melanoma, 108%; in the assay with UACC-62 melanoma, 81.3%; in the assay on LOX IMVI melanoma, 50.9%. Moreover, in the assay with SK-MEL-28 melanoma, the growth is 103%.
